Screening results: PubChem BioAssay, National Center for Advancing Translational Sciences (NCATS)
TRHR agonist: activates the human TRH receptor; actives 0.18% (n = 360,000); TRHR cells, calcium flux fluo-8, FDSS agonist mode; P34981; activation, % at 2 µM; also: 0% is about no effect
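Steps: seed TRHR cells overnight; add fluo-8 no-wash Ca dye, RT 30 min–1.5 h; record 10 s baseline; pin-transfer compounds; monitor fluorescence 1 cycle/s for the agonist window. Calcium increases flag candidate agonists.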
D1 PAM: potentiators of human D1 dopamine receptor; P21728; HEK293 TREx D1 cells, calcium flux, dopamine EC20 potentiation; potentiation, % at 10 µM; actives 0.036% (n = 360,000); in the data active = potentiation above about 30%; also: 0% is about no effect
Target sequence (P21728 whole entry, looked up): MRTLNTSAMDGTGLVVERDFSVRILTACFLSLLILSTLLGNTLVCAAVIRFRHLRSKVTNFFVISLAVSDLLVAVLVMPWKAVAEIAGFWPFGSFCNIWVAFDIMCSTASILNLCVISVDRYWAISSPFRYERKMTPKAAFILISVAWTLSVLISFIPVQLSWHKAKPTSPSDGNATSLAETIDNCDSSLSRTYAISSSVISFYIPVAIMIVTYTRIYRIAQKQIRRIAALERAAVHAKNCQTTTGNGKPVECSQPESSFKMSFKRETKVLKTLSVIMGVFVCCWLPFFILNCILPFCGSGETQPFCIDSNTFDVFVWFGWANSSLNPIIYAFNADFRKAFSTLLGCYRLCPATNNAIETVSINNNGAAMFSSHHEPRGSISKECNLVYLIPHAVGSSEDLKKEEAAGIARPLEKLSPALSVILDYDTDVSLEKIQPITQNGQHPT
D1 ag: agonists of human D1 dopamine receptor | HEK293 T-REx D1 cells, calcium flux, agonist mode | activation, % at 2 µM | actives 1% (n = 360,000) | AID 504660; also: 0% is about no effect
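Tetracycline-induced HEK293 TREx D1 cells, force-coupled to calcium signalling, were dye-loaded with a no-wash calcium kit. Compound was pin-added after a 10 s baseline. Fluorescence was read kinetically at 1 cycle/s for 180 s, with calcium rises flagged as agonism.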
TRHR enhancer: TRH receptor (human) allosteric enhancement; P34981; TRHR cells, fluo-8 calcium fluorescence, EC20 TRH enhancement; actives 0.66% (n = 360,000); enhancement, % at 2 µM; in the data active = enhancement above about 30%; also: 0% is about no effect
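TRHR-expressing cells loaded with fluo-8 calcium dye were read kinetically (ex 480/em 530) during compound addition, then stimulated with an EC20 of TRH (10 nM final). Enhancement of the Gq-mediated intracellular calcium response was scored.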
D1 antag: human D1 dopamine receptor antagonism; HEK293 TREx D1 cells, calcium flux, dopamine EC80; hits give low values; actives 3.2% (n = 360,000); AID 504652; P21728; activity change, negative = inhibition, % at 10 µM; in the data active = activity change below about -30%; also: % is scaled to controls: 0 for no effect and ±100 for the full control effect
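Antagonism measured as reduced calcium response to an EC80 dopamine addition following 180 s compound pre-read; cells were inducible HEK293 Trex D1 plated overnight at 30 C, read kinetically at 1 cycle/sec.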
Numbers without * were called inactive; . = not tested or not shown. The list is not random: actives were taken first. Their share in the collection is about 4.6%. Rule as the data show it, unless noted: active = activation above about 30%; inactive = the rest.

SMILES	TRHR agonist	D1 PAM	D1 ag	TRHR enhancer	D1 antag
COC(=O)c1ccc(N2CCN(C(=O)c3ccccc3)CC2)c(NC(C)=O)c1	0	3	1	-3	-31*
CCC(Sc1nc2ccccc2c2nc(CCn3c(C)nc4ccccc43)nn12)C(=O)Nc1ccc(F)cc1 (stereo unspecified)	0	-4	1	2	-42*
CC(C)CNC1CCS(=O)(=O)C1 (stereo unspecified)	-1	10	1	-2	-13
O=C(CO)N/N=C/c1ccccc1F	0	4	3	-6	4
O=C1c2ccccc2S(=O)(=O)c2cc(C(=O)N(c3ccccn3)c3ccccn3)ccc21	70*	-5	300*	40*	-24
COc1ccccc1C(=O)Nc1ccc(S(=O)(=O)NC2=NCCCCC2)cc1	0	-12	3	1	-58*
C/C(=N\NC(=O)c1nnn(-c2nonc2N)c1-c1cccs1)c1cccnc1	0	5	4	-3	-19
CCOc1ccccc1N1CCN(C(=O)Nc2ccc(Cl)c(Cl)c2)CC1	0	2	1	4	-36*
CCOC(=O)CN(Cc1sccc1C)C(=O)Nc1cccc(OC)c1	1	-9	0	4	-37*
CC(=O)c1ccc(N2CCN(C(=O)CCC(=O)Nc3ccc4nc(N5CCN(C)CC5)cc(C)c4c3)CC2)cc1	0	-9	-3	2	-37*
Cc1cccc(NC(=O)C(C)N2C(=O)c3ccccc3S2(=O)=O)n1 (stereo unspecified)	0	1	2	0	2
C/C(CC(=O)NCc1ccco1)=N\NC(=O)Cc1ccc(Cl)cc1	0	-3	1	-4	11
CCNC(=S)N(Cc1ccccc1)Cc1nc2ccccc2c(=O)[nH]1	0	-12	6	-7	-31*
CCOC(=O)C1CCN(C(=O)Cc2c(C(=O)O)n(CC)c3ccccc23)CC1	1	-5	1	3	-87*
COc1ccc(C(=O)N2CCN(C(=O)c3ccc(-c4ccccc4)cc3)CC2)cc1OC	0	-4	2	29	-12
Cc1cc(C)n(-c2nnc(N3CCN(c4ccc(F)cc4)CC3)nn2)n1	-1	1	3	-1	-42*
Fc1ccccc1-n1ncc2c1ncn1nc(Cc3ccccc3)nc21	-1	0	0	-2	7
Cc1cc2nc(CSc3ccccc3)cc(=O)n2[nH]1	0	2	2	-5	-33*
FC(F)(F)c1ccc(NC(=S)NCc2ccccc2)cc1	0	-8	22	-6	-37*
O=C(Cn1nnc(-c2ccccc2NC(=O)c2ccccc2)n1)Nc1ccc2c(c1)OCCO2	0	6	0	10	0
CCOC(=O)c1c(NC(=O)CSc2nnc(-c3ccccc3)o2)sc(C(C)=O)c1C	0	-2	1	-2	-2
Cc1ccc(S(=O)(=O)N(C)Cc2ccc(C(=O)N/N=C/c3ccc(OC(F)F)cc3OC(F)F)cc2)cc1	1	-4	4	6	-13
Cc1ccc(S(=O)(=O)N2CCN(S(=O)(=O)N3CCC(C)CC3)CC2)c(C)c1	0	0	3	-3	5
O=c1c2sc3ccccc3c2n(Cc2cccc(C(F)(F)F)c2)c(=O)n1Cc1ccccc1	2	-1	3	-3	9
CC1CC(C)CN(CC(=O)N2CCc3[nH]c4ccccc4c3C2)C1 (stereo unspecified)	0	0	9	1	-6
SMILES	TRHR agonist	D1 PAM	D1 ag	TRHR enhancer	D1 antag
Cc1ccc(S(=O)(=O)Nc2c(C)n(C)n(-c3ccccc3)c2=O)cc1C(=O)NCc1ccccn1	-2	-5	0	4	-34*
CN(C)CCOC(=O)CC12CC3CC(C1)CC(CC(=O)OCCN(C)C)(C3)C2	0	2	3	2	13
Cc1ccccc1NC(=O)Cn1c(=O)oc2cc(Br)ccc21	0	0	18	-5	-25
Cc1c(NS(=O)(=O)c2ccc(NCCN3CCOCC3)c([N+](=O)[O-])c2)c(=O)n(-c2ccccc2)n1C	0	-1	1	4	-7
Cc1cccc(Nc2c3c(nc4ncnn24)CCC3)c1	-3	-2	1	4	-30*
CCCN(CC(=O)Nc1ccccc1OC)C(C)C(=O)NC(C)CCc1ccccc1 (stereo unspecified)	-1	1	0	1	3
O=C(N/C(=C\c1ccccc1)C(=O)N1CCOCC1)c1ccco1	-1	-2	3	30*	-11
CCC(Sc1nc(N)cc(=O)[nH]1)C(=O)NC(C(=O)OC)c1ccccc1 (stereo unspecified)	1	2	0	5	3
CCOC(=O)c1ccc(NC(=O)Nc2cc(C)on2)cc1	-1	-4	27	3	-32*
Cc1ccc(NC(=O)CCc2c(C)nc3c(-c4ccc(F)cc4)c(C)nn3c2C)cc1F	0	-4	2	7	5
O=c1c2ccccc2sn1-c1ccc(F)cc1	10	-6	65*	19	-44*
COc1ccc(OC)c(NC(=O)N2CCCC(C(=O)c3ccccc3OC)C2)c1 (stereo unspecified)	-2	-8	1	0	-36*
Cc1noc(C)c1COc1cccc(C(=O)OC(C)C(=O)Nc2ccc3c(c2)OCO3)c1 (stereo unspecified)	0	-3	3	-5	.
O=C(NCCN1CCN(c2ccccc2F)CC1)C1CCCN(S(=O)(=O)c2cnc[nH]2)C1 (stereo unspecified)	-1	.	5	10	-45*
O=C(CCC1N=C2c3ccccc3N=C(SCC(=O)Nc3ccc(F)cc3)N2C1=O)NCc1cccs1 (stereo unspecified)	0	4	-1	-6	-24
O=C(COc1cccc(NC(=O)c2ccco2)c1)c1ccc(F)cc1	-1	-5	-3	-3	-12
O=S(=O)(c1cnc[nH]1)N1CCN(c2ccc(F)cc2)CC1	1	-3	4	9	4
COc1ccc(OCCOc2ccc(N(C)S(=O)(=O)c3ccccc3)cc2)cc1	4	-2	42*	6	-27
O=c1c2ccccc2sn1-c1cc(S(=O)(=O)N2CCOCC2)ccc1N1CCCC1	-1	0	90*	2	4
COc1ccccc1N1CCN(Cc2ccc(-c3ccccc3[N+](=O)[O-])o2)CC1	0	-9	2	-3	-74*
COc1ccc2[nH]c(=O)c(CN(Cc3cccnc3)C(=O)Nc3ccccc3)cc2c1	-1	-4	0	-2	-37*
C=C1CC[C@@H]2[C@](C)(CO)[C@H](O)CC[C@@]2(C)[C@@H]1/C=C/C1=CCOC1=O	0	-2	4	12	-10
COc1cccc(CNC(=O)c2ccc(CS(=O)(=O)Cc3ccc(C)cc3)o2)c1	0	-2	14	-6	-43*
CC(O)C(O)C(O)C(O)C1NCCS1 (stereo unspecified)	0	1	0	-1	-66*
Cc1ccc(NC(=O)C2CCN(S(=O)(=O)c3ccc4c(c3)CCCN4C(=O)C3CCC3)CC2)cc1	-1	-7	1	-4	-48*
COCc1cc(C)nc(SCC(=O)Nc2ccc3c(c2)OCCO3)c1C#N	-1	-5	7	-5	-31*
CC1CCc2nc(NC(=O)c3ccco3)sc2C1 (stereo unspecified)	-1	0	0	4	11
